The list is not random: actives were taken first. Their share in the collection is about 3.4%.
HIV Env fusion: inhibitors of HIV Env-mediated cell fusion; HeLa-JRFL Env/CEM21 cell fusion, luciferase; AID 651610; inhibition, % at 12.3 µM; 360,000 tested, 1.1% active;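 active means mean replicate inhibition score of at least 50 and every replicate individually at or above 50; inconclusive means only one of the two criteria met; inactive means mean below 50 and not all replicates reaching 50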;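 further: 0% = plate neutral controls and 100% = maraviroc near 300 nM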
Wnt bcat act: Wnt/beta-catenin pathway activation; Wnt/beta-catenin reporter cell assay, activator, plate reader; activation, % at 9.35 µM; 300,000 tested, 1.2% active; AID 743398; in the data active means activation above about 30%, passing the limit was not always enough; inconclusive means no clear call, values can overlap the other calls;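 further: 0% = neutral control wells and 100% = positive control wells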
esBAF inh: blocks esBAF chromatin remodeling in mouse ES cells | Bmi1-luciferase knock-in reporter, 24 h; 100% = twice the neutral-well signal | reporter increase, % at 12.5 µM | 350,000 tested, 2% active | AID 602393; in the data active means activation above about 40%; inconclusive means no clear call, values can overlap the other calls;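 further: 0% = median of the plate's neutral control wells and 100% = double that signal; a rise in the Bmi1 reporter signal indicates esBAF inhibition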
MITF TRPM1 HTS: increases MITF-driven TRPM1 promoter luciferase signal. SK-MEL-5 TRPM1-promoter luciferase, 24 h; % of positive control, neutral wells = 0. activation, % at 12.5 µM. 300,000 tested, 0.75% active;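 active means mean activation of at least 80% with every replicate also reaching 80%; inconclusive means mean reaches 80% but some replicate falls short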;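 further: 0% = neutral control wells and 100% = parthenolide positive control wells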
miR-122 sensor: inhibitors of miR-122 in Huh7 cells; Huh7 miR-122 Renilla luciferase sensor, 48 h; neutral wells = 0, positive control = 100; activation (reporter increase), % at 12.5 µM; 340,000 tested, 0.3% active; AID 602342;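 active means mean replicate activation score at least 90 and every replicate individually at or above 90; inconclusive means only one of the two criteria met; inactive means neither criterion met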;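 further: higher luciferase means less miR-122 activity so hits act as miR-122 inhibitors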
* hit, by the source's call; ? = inconclusive; / = no result given; [ ] = dose if it differs, or a comment.

SMILES	HIV Env fusion	Wnt bcat act	esBAF inh	MITF TRPM1 HTS	miR-122 sensor
CCc1ccc(NC(=O)C(=S)NC2CCCCC2)cc1	-65	-4	30	119*	-7
C[C@@H]1CN([C@@H](C)CO)C(=O)c2cc(NC(=O)CCC(F)(F)F)ccc2O[C@@H](C)CCCCO[C@H]1CN(C)S(=O)(=O)c1ccc(F)cc1	-17[16.7 µM]	/	1	/	12[16.7 µM]
COC(=O)C1=C(Nc2ccccc2NC(=O)CCCC(=O)O)CSC1	-9	3	/	/	0
COc1ccc(-c2cnc(C(O)c3ccc(-c4ccccc4)cc3)[nH]2)cc1 (configuration not stated)	7	-2	-3	/	4
COc1ccc(S(=O)(=O)N(C)C[C@@H]2Oc3ccc(NC(=O)CCN4CCOCC4)cc3C(=O)N([C@H](C)CO)C[C@@H]2C)cc1	/	/	0	/	-3[16.7 µM]
CCCNC(=O)Nc1ccc2c(c1)C(=O)N(C)[C@H]1CC[C@H](CC(=O)Nc3ccccc3C)O[C@@H]1CO2	-7[16.7 µM]	/	-1	/	8[16.7 µM]
COc1cc(NC(=O)c2cc3sccc3n2C)cc(OC)c1	-32	?	42*	77	3
O=C(O)CCSc1nc2ccccc2s1	78*	0	-54	-6	-12
CN(C)C(=O)C[C@@H]1C[C@H]2c3cc(NC(=O)Nc4ccc(C(F)(F)F)cc4)ccc3O[C@H]2[C@@H](CO)O1	/	/	-3	/	3[16.7 µM]
CN(C)c1cc[n+](Cc2c(Cl)cccc2Cl)cc1	58*	0	-32	/	-3
C[C@H](CO)N1C[C@H](C)[C@@H](CN(C)C(=O)Nc2ccc3c(c2)OCO3)Oc2ccc(NC(=O)Cc3ccccc3)cc2CC1=O	10[16.7 µM]	/	2	/	-11[16.7 µM]
COc1ccc(-c2cc(C3CCN(c4cc(Cl)nc(N)n4)CC3)[nH]n2)cc1	94*	/	-23	/	-23
Cc1cc(C(=O)CSc2nncs2)c(C)n1-c1ccc2c(c1)OCO2	/	/	80*	71	-6
Cc1ccc(S(=O)(=O)Nc2ccc3c(c2)CC(=O)N([C@@H](C)CO)C[C@H](C)[C@@H](CN(C)Cc2ccc(-c4ccccc4)cc2)O3)cc1	75*[16.7 µM]	/	7	/	-25[16.7 µM]
COc1ccc(NC(=O)N(C)C[C@@H]2Oc3c(NS(=O)(=O)c4ccc(OC)cc4)cccc3C(=O)N([C@@H](C)CO)C[C@@H]2C)cc1	-19[16.7 µM]	/	-3	/	2[16.7 µM]
CO[C@H]1CN(C)C(=O)c2ccc(NS(C)(=O)=O)cc2OC[C@H](C)N(Cc2cncnc2)C[C@@H]1C	-3[16.7 µM]	/	/	/	/
CCOC(=O)c1c(C=O)c2ccccc2n1CC	-21	-3	3	-6	-6
O=C(Nc1ccc2ccccc2n1)C1CCCCC1	-47	48*	20	/	-3
CC1CC(C)CN(C(=O)c2cc3cc(Br)cc(Br)c3o2)C1 (configuration not stated)	-59	1	/	83*	/
C[C@H]1CN([C@@H](C)CO)C(=O)Cc2cc(NC(=O)Cc3ccccc3)ccc2O[C@H]1CN(C)C	/	/	1	/	-6[16.7 µM]
O=C(Nc1ccc(N2CCCC2)cc1)c1ccccc1F	/	/	42*	61	-9
C[C@@H]1CCCCO[C@@H](CN(C)CC2CCCCC2)[C@H](C)CN([C@@H](C)CO)C(=O)c2cc(NC(=O)CCC(F)(F)F)ccc2O1	7[16.7 µM]	/	2	/	-5[16.7 µM]
C/C(=N\NC(=O)c1ccccc1C)c1ccc(NC(=O)c2cccs2)cc1	/	/	53*	14	-17
O=C(Nc1ccc(C(=O)OC2CCCCC2)cc1)c1ccncc1	75*	-3	12	-8	/
CCCC(=O)Nc1nc2ccc(S(=O)(=O)N3CCCCC3)cc2s1	-143	-3	-3	-15	118*
SMILES	HIV Env fusion	Wnt bcat act	esBAF inh	MITF TRPM1 HTS	miR-122 sensor
CC(C)(C)c1ccc(NC(=O)C(=O)C2C(=O)Nc3ccccc32)cc1 (configuration not stated)	9	1	/	23	/
Cc1nn2c(N)c(-c3ccccc3)cnc2c1-c1ccc(Cl)cc1	-32	17	?	101*	5
CC(C)n1cc(NC(=O)c2cc(-c3ccccc3)on2)cn1	/	/	/	19	114*
COc1cccc(S(=O)(=O)N(C)C[C@H]2Oc3ncc(C#CCN(C)C)cc3C(=O)N([C@H](C)CO)C[C@H]2C)c1	10[16.7 µM]	/	-3	/	-2[16.7 µM]
Cc1noc(C)c1S(=O)(=O)N(C)C[C@@H]1OCCCC[C@H](C)Oc2ccc(NC(=O)NC3CCCCC3)cc2C(=O)N([C@H](C)CO)C[C@H]1C	-37[16.7 µM]	/	-3	/	20[16.7 µM]
NC(=NCc1ccco1)NC(=O)c1ccc(Cl)cc1	-29	3	49*	92*	7
CCCCN(CC)C(=O)c1cc2cc3ccc(OC)cc3nc2o1	-85	58*	88*	73	8
CC(C)CC(=O)Nc1ccc2oc(-c3ccncc3)nc2c1	/	16	67*	69	-5
O=C(Nc1nccs1)c1ccc(Cl)c(S(=O)(=O)N2CCCCC2)c1	/	/	42*	3	-1
Cc1cc(N2CCCCC2)nc(SCC(=O)c2ccccc2)n1	-30	?	53*	/	3
CO[C@@H]1CN(C)C(=O)c2cc(NC(=O)NC(C)C)ccc2OC[C@H](C)NC[C@@H]1C	14[16.7 µM]	/	-8	/	-2[16.7 µM]
COc1cc(Cl)c(C)cc1NC(=O)c1ccc2c(c1)OCO2	-16	2	46*	/	7
COc1ccc2cc(C(=O)c3ccccc3)c(=O)oc2c1	/	/	66*	66	25
c1cc(-c2cc3cc4c(cc3cn2)OCO4)cs1	-269	50*	77*	?	6
CO[C@@H]1CN(C)C(=O)c2ccc(NC(=O)C3CCOCC3)cc2OC[C@@H](C)N(C)C[C@@H]1C	-21[16.7 µM]	/	-2	/	-2[16.7 µM]
CN1CCN(C(=O)C[C@@H]2CC[C@@H](NC(=O)Nc3ccccc3F)[C@@H](CO)O2)CC1	-7[16.7 µM]	/	-5	/	/
C[C@H](NC(=O)C[C@@H]1C[C@@H]2c3cc(NC(=O)NC4CCCCC4)ccc3O[C@@H]2[C@H](CO)O1)c1ccccc1	0[16.7 µM]	/	2	/	-2[16.7 µM]
Fc1ccc2cc(-c3cccnc3)ncc2c1	-33	7	50*	35	-2
CC1(C)Cc2c(sc(NC(=O)c3ccc(S(=O)(=O)N4CCCCCC4)cc3)c2C#N)C(C)(C)N1	63*	1	0	-4	/
C[C@@H]1CCCCO[C@@H](CN(C)S(=O)(=O)c2ccc(Cl)cc2)[C@H](C)CN([C@H](C)CO)C(=O)c2cc(NC(=O)Cc3ccccc3)ccc2O1	-10[16.7 µM]	/	14	/	-12[16.7 µM]
C[C@@H]1CN([C@@H](C)CO)C(=O)c2cccc(NC(=O)C3CCCCC3)c2O[C@H]1CN(C)CC1CCCCC1	63*[16.7 µM]	/	2	/	1[16.7 µM]
CCC(=O)Nc1cccc(NC(=S)NC(=O)c2ccccc2)c1	-26	/	/	48	/
O=C(CCc1ccc(S(=O)(=O)NCCc2ccccc2)cc1)N1CCN(Cc2ccc3c(c2)OCO3)CC1	77*	-11	1	-47	59
Cc1ccccc1-c1ccc2c(c1)O[C@H](CN(C)C(=O)Nc1ccc(C(F)(F)F)cc1)[C@H](C)CN([C@H](C)CO)S2(=O)=O	72*[16.7 µM]	/	-2	/	-1[16.7 µM]
C#CCN(C[C@H]1[C@H](OC(=O)Nc2cccs2)[C@H](OC(=O)Nc2cccs2)CN(C(=O)OC(C)C)N1C(=O)OC(C)C)S(=O)(=O)c1ccc(C)cc1	117*	-2	/	/	/

Screening data: PubChem, Broad Institute
